# Compounds without any hit were thinned out: in the full panel of roughly 79,000, 15% have a hit. Values without a mark were called inactive. Calls of active or inactive are those of the source. Cut-off read from the data, not from the text of the source: active = growth inhibition above about 70%; inactive = the rest.
# Experiments:
# [1] = NCI Yeast Anticancer Drug Screen. Data for the rad50 strain (AID 155);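 note: 0% = growth of vehicle-only cultures of the same strain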; settings: S. cerevisiae rad50 strain growth inhibition; at 50.0 µM; stronger effect = higher value
# Method in brief: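 Yeast carrying a defined DNA repair defect were exposed to test compounds, and growth was compared with vehicle-treated controls to give percent inhibition.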
# [2] = NCI Yeast Anticancer Drug Screen. Data for the mec2-1 strain (AID 157); settings: S. cerevisiae mec2-1 strain, at 50.0 µM, stronger effect = higher value
# Method in brief: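 Readout is yeast growth inhibition, normalised to vehicle-treated controls, in the mec2-1 strain exposed to compound.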
# [3] = NCI Yeast Anticancer Drug Screen. Data for the sgs1 mgt1 strain (AID 161);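 note: 0% = growth of cultures given vehicle only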; settings: S. cerevisiae sgs1 mgt1 strain, at 50.0 µM, stronger effect = higher value
# Method in brief: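 Yeast cells carrying a defined DNA-repair defect were exposed to test compounds. Growth inhibition was measured relative to vehicle-treated controls.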
# [4] = NCI Yeast Anticancer Drug Screen. Data for the cln2 rad14 strain (AID 165);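 note: 0% = growth equal to vehicle treated cultures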; settings: S. cerevisiae cln2 rad14 strain, at 50.0 µM, stronger effect = higher value
# Method in brief: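 Relative to vehicle controls, growth inhibition of compound-treated cln2 rad14 yeast was recorded.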
# [5] = NCI Yeast Anticancer Drug Screen. Data for the bub3 strain (AID 167); settings: S. cerevisiae bub3 mutant strain, at 50.0 µM, stronger effect = higher value
# Method in brief: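 Compounds were applied to a genetically altered yeast strain carrying a cell-cycle control defect. Growth inhibition was scored against vehicle-treated controls.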
# [6] = NCI Yeast Anticancer Drug Screen. Data for the mlh1 rad18 strain (AID 175); settings: S. cerevisiae mlh1 rad18 strain growth inhibition; at 50.0 µM; stronger effect = higher value
# Method in brief: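 Test agents were incubated with a yeast strain of defined genotype (DNA damage repair defect). Inhibition of growth was derived by comparison with vehicle-exposed cultures.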
SMILES,growth inhibition [1],growth inhibition [2],growth inhibition [3],growth inhibition [4],growth inhibition [5],growth inhibition [6]
Cc1ccc(S(=O)(=O)N(C)C)cc1NC1=NCCO1,-2.55%,5.75%,7.85%,-40.4%,-1%,-2.6%
CC1=C(O)c2cc3c(cc2C(=O)C1=O)OCO3,-21.5%,-0.95%,-15%,-15.6%,-18.4%,26.9%
CC(=O)Nc1ccc2c([N+](=O)[O-])cccc2c1-c1c(NC(C)=O)ccc2c([N+](=O)[O-])cccc12,44.2%,10.8%,35.4%,10.8%,5.55%,30.4%
COc1cc(NS(=O)(=O)c2ccccc2)ccc1C,27.6%,-20.3%,14.7%,12.3%,22.4%,24.9%
CNC(=O)Oc1ccc2c(c1)[C@]1(C)CCN(C)[C@@H]1N2C,-9.7%,-29.8%,-32.7%,-5.55%,-35.7%,-37.2%
C=CCOC(=O)NCC(=O)NC(C)C(N)=O (stereo not given),-22.7%,-14.2%,-19.1%,2.55%,-5.5%,4.25%
CC=C(c1ccc(OC)cc1)c1ccc(OC)cc1,0.9%,-9.95%,5%,-46.9%,2.55%,-4.5%
c1ccc2c(c1)ccc1c2ccc2c1cc1ccccn12,-4.2%,7.45%,-13.2%,-14.7%,-20.3%,0.8%
C=C1CC/C=C(\C)C(=O)C(O)C2C1CC2(C)C (stereo not given),14.9%,-13.7%,67.2%,16.4%,23.9%,78.8% (active)
Cc1cc(N(CCC#N)CCC#N)ccc1/C(N=Nc1ccccc1)=N\NC(=O)c1cc(Cl)ccc1O,18.8%,9.8%,2.7%,-3%,-17.4%,30.9%
COc1ccc(-c2c(C(C)=O)c(-c3ccccc3)n(C3OC(COC(C)=O)C(OC(C)=O)C(OC(C)=O)C3OC(C)=O)c(=S)c2C#N)cc1 (stereo not given),-17.7%,-25.9%,-26.1%,7.85%,0.75%,-36.2%
Cc1cc2nc(N)n[n+]([O-])c2cc1C,8.4%,7.35%,2%,-6.25%,1%,-24.9%
CN1CCN(c2ccncc2S(=O)(=O)N2CCN(C)CC2)CC1,-17.2%,-12.7%,1.2%,-15.4%,-11.4%,-2.5%
C=CC[N+]12CC=C3COC(=O)C(C)(O)C(C)(O)C(C)C(=O)OC(CC1)C32 (stereo not given),0.4%,-0.2%,0.4%,-25.9%,-3.55%,-5.65%
CC(=O)O[C@]12CCCCCC1C1(O)C(O)CCC[C@H]12 (stereo not given in full),-29.4%,-19.9%,-54.8%,17.6%,-26.1%,-47.3%
CC(O)(c1ccncc1)c1cc2ccccc2n1S(=O)(=O)c1ccccc1 (stereo not given),2.2%,2.65%,14.8%,-20.1%,1.95%,6.15%
C=CCOC(=O)OCCO,5.95%,-0.55%,-2.8%,-34.5%,-5.5%,-15.9%
CC(=O)N1C(=O)NC(=O)C1(C)c1cccs1 (stereo not given),23.2%,-8.9%,2.9%,-75.1%,2%,1.2%
OCCc1cc2ccccc2c2ccccc12,-3.55%,6.75%,-4.8%,-11.9%,-15.9%,-12.9%
OCC1=C(CO)CC=CC1,-21%,10%,2.2%,1.5%,-3.05%,28.6%

# From PubChem BioAssay (NCI)
